We go through 15 molecules from PubChem BioAssay (NCATS).

SMILES strings stand for the structures. Where “and” joins values, the source holds several entries; their conditions need not be identical. Identical values can stand only once. A number with no mark means an inactive call. Inconclusive results are not listed. Calls of active or inactive are those of the source. The call rests on the fitted dose curve; in most records, active means well fitted curve in the direction sought with a large enough effect; inconclusive means small, poorly fitted or top-dose-only effect, or another doubt; inactive means no such curve, though single readings can be large; an effect the other way counts as inactive or inconclusive.

Assay [1] concerns the target Glutathione peroxidase 1 (Homo sapiens) (UniProt P07203). As to the kind of experiment: Primary qHTS Assay for Inhibitors of Recombinant Selenoprotein Glutathione Peroxidase 1 (GPX1) (AID 1845191). Further: nearly all actives have a fitted effect of over 65% in size. On activity, negative = inhibition: on the % scale 0 is the no-effect control and ±100 the full control effect. Put shortly: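 Recombinant GPX1 (10 nM final) was preincubated with compound for 30 min at room temperature, then reacted with 1 mM GSH, 0.5 mM CHP, 0.5 mM NADPH and 100 nM glutathione reductase; NADPH fluorescence (340/450 nm) was read at 0 and 15 min.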

Assay [2] concerns the target Phospholipid hydroperoxide glutathione peroxidase GPX4 (Homo sapiens) (UniProt P36969). In words: Primary qHTS Assay for Inhibitors of Recombinant Selenoprotein Glutathione Peroxidase 4 (GPX4) (AID 1845192). Further: nearly all actives have a fitted effect of over 65% in size. The essentials: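 GR-coupled readout: 100 nM GR, 1 mM GSH, 0.5 mM NADPH; NADPH fluorescence (ex 340/em 450 nm) read at t=0 and after 15 min RT. GPX4 200 nM, preincubated 30 min with compound; substrate 0.5 mM CHP.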

Assay [3] has as its target Luciferin 4-monooxygenase (Photinus pyralis) (UniProt P08659). In words: Primary firefly luciferase (FLuc) qHTS assay for identification of artifact compounds. (AID 1845220).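 Further: plate controls were DMSO vehicle for no effect and no enzyme for full effect; nearly all actives have a fitted effect of over 60% in size.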 The essentials: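 Reaction readout was CCD-imaged luminescence, taken 5 min after adding 10 nM purified firefly enzyme to compound-treated wells holding 10 uM luciferin and ATP in pH 7.6 buffer.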

Assay [4] can be described thus: Primary fluorescence-based thiol-reactive (MSTI) qHTS assay for identification of artifact compounds. (AID 1845221).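 Further: thiol-reactive compounds lower the probe fluorescence signal; nearly all actives have a fitted effect of over 65% in size.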 The essentials:
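MSTI probe at 4 uM final in 2% DMSO/PBS pH 7.4; compounds, 1 h at room temperature in dark. Fluorescence Ex/Em 525/598 nm, normalised to Acetyl-MSTI and MSTI, fitted to 4-parameter Hill.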
In general terms: qHTS replaces the single test concentration by a dilution series.

For assay [5], the system named is Nanoluciferase (engineered Oplophorus gracilirostris luciferase). As to the kind of experiment: Primary Nanoluciferase (NLuc) qHTS assay for identification of artifact compounds. (AID 1845222).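 Further: NLuc secreted into diluted conditioned medium of S16 cells; 0% = DMSO and -100% = no enzyme.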 The essentials: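 Concentration-response data were obtained by luminescence after 5 min with Nano-Glo substrate at 1:100. The enzyme was diluted S16 NLuc-expressing cell medium, preincubated with compound for 15 min at RT. Curves were fitted with a 4-parameter Hill model.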

Assay [6] in a line: Primary redox qHTS assay for identification of artifact compounds. (AID 1845223).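 Further: 0% = DMSO and 100% = reference compound.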 Put shortly:
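Amplex Red (25 uM) and HRP (250 mU/mL) in HBSS, with compounds for 15 min, then 250 uM DTT for 30 min, room temperature, dark. Fluorescence 525/598 nm read; normalized to DMSO and 10 uM DA3003; Hill fit.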

The subject of assay [7] is 3D7. As to the kind of experiment: qHTS profiling for inhibitors of Plasmodium falciparum proliferation (AID 504749). Further: nearly all actives have a fitted effect of over 60% in size. Further: potency means the concentration at half of the fitted maximal effect.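 On activity, negative = inhibition: 0% = DMSO vehicle and full inhibition = artemisinin control.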 The following applies: P. falciparum in erythrocytes, SYBR Green DNA, 72 h; series mostly up to 28.7 µM. Put shortly:
(§1)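 P. falciparum-infected erythrocytes (0.3% parasitemia, 2.5% hematocrit final) were exposed to compounds for 72 h at 37 C in 5% CO2, then lysed with SYBR Green buffer overnight at room temperature; parasite DNA fluorescence was normalized to artemisinin and DMSO controls.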

For assay [8], the system named is 7G8. The assay is described as above. The following applies: P. falciparum in erythrocytes, SYBR Green DNA, 72 h; series mostly up to 28.7 µM. The essentials:
as §1

Test in assay [9]: as above
The following applies: P. falciparum in erythrocytes, SYBR Green DNA, 72 h. Put shortly: as §1

Assay [10] can be described thus: KB-3-1 P-gp reporter qHTS against the NCATS DSHEA and TCM libraries (AID 1919975). Further: 0% is about no effect. The essentials: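 Parental KB-3-1 cells, 500 cells/well, in DMEM with 10% FBS, exposed 72 h at 37 C to compounds in concentration-response. Viability read by CellTiter-Glo luminescence after 30 min at room temperature.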
The nature of assay [11]: qHTS Counterscreen for compound interference against the NCATS DSHEA and TCM libraries (AID 1919978).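 Further: compounds preincubated with 1 µM D-luciferin or buffer before detection reagent; % of control where 0% means no effect.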 Conditions: firefly luciferase detection reagent interference, luminescence. The essentials:
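Firefly luciferase detection reagent was added after compounds (19.5 nM–39.8 uM final) had been incubated 15 min at room temperature with 1 uM D-luciferin or with 100 mM phosphate buffer alone. Luminescence was read after 30 min at room temperature.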

The nature of assay [12]: Dual reporter qHTS for agonist of Pregnane X Receptor (hPXR) against the NCATS DSHEA and TCM libraries: Fluorescence readout (AID 1920058). Further: 0% is about no effect. The essentials:
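hPXR-Luc HepG2 cells (2000/well) in phenol red-free medium with charcoal-stripped FBS attached for 5 h, then were exposed to compounds for about 24 h at 37 °C. Viability was read by CellTiter-Fluor fluorescence (Ex/Em 405/540 nm) after 1 h.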

Assay [13] deals with Nuclear receptor subfamily 1 group I member 2 (Homo sapiens) (UniProt O75469). In words: Dual reporter qHTS for agonist of Pregnane X Receptor (hPXR) against the NCATS DSHEA and TCM libraries: Luminescence readout (AID 1920059). Further: 0% is about no effect. Put shortly:
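hPXR-LucHepG2 cells in phenol red-free DMEM with 5% charcoal-stripped FBS, 2000 cells/well, attached 5 h, then exposed 24 h at 37C to compounds; rifampicin as positive agonist control (2.8 nM–92 uM). Luciferase luminescence read.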

Assay [14] has the same target. As to the kind of experiment: Dual reporter qHTS for antagonist of Pregnane X Receptor (hPXR) against the NCATS DSHEA and TCM libraries: Luminescence Readout (AID 1920060).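 Further: HepG2 cells carrying hPXR luciferase reporter stimulated with rifampicin at 2 µM; 0% is about no effect.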 The essentials: (§2)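 HepG2 hPXR-Luc, 2000 cells/well, charcoal-stripped FBS medium; 5 h attach; RIF 2 uM final; 24 h 37C/5% CO2; CellTiter-Fluor 1 h, fluor 405/540; ONE-Glo 30 min RT, lum.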
Assay [15] is described as follows: Dual reporter qHTS for antagonist of Pregnane X Receptor (hPXR) against the NCATS DSHEA and TCM libraries: Fluorescence Readout (AID 1920061). Further: 0% is about no effect. The essentials: as §2
Where [16] appears, read: at 28.7 µM (top of the series), parasite line A.
The mark [17] stands for this setting: at 28.7 µM (top of the series), parasite line B.

Chain of Phospholipid hydroperoxide glutathione peroxidase GPX4 (Homo sapiens) (P36969 whole entry, looked up): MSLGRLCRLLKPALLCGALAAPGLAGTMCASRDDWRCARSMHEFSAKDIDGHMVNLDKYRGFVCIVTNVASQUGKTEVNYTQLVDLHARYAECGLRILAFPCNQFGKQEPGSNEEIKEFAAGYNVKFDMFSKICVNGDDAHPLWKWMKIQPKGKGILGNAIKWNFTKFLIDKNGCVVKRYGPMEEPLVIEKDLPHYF
Chain of Glutathione peroxidase 1 (Homo sapiens) (P07203 whole entry, looked up): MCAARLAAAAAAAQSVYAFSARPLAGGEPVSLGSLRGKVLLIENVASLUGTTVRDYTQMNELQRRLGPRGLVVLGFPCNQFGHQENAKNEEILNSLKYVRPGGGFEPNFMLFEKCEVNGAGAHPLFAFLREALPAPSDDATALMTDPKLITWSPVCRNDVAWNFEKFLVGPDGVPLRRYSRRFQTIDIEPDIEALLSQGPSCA
Chain of Nuclear receptor subfamily 1 group I member 2 (Homo sapiens) (O75469 whole entry, looked up): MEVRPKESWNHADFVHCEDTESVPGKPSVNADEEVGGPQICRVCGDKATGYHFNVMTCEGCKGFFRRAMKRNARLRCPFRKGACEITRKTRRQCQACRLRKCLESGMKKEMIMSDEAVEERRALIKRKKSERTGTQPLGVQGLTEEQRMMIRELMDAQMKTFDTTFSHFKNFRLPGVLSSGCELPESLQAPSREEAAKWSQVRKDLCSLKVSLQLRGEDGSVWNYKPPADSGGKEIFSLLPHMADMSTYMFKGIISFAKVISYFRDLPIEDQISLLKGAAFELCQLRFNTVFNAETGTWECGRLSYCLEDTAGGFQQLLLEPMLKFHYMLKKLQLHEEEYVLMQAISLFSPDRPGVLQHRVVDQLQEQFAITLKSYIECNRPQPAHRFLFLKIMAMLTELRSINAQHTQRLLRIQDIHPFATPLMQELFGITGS

With `CN1[C@@H]2CC[C@H]1CC(OC(c1ccccc1)c1ccccc1)C2` (stereo partly drawn), the Potency entry in assay [1], in [2], in [3], in assay [5] and in assay [7] was “inactive” throughout. In addition, the molecule was called inactive in assay [4] and in assay [6]. Besides, in [8], the Potency is 5.62 µM (active) and 7.08 µM (active).

For `Nc1nc(Nc2ccccc2)nc2c1ncn2[C@@H]1O[C@H](CO)[C@@H](O)[C@H]1O`, the Potency entry in assay [1] and in assay [2] was “inactive” each time.

Consider `Cc1ccc(C(=O)c2ccc(CC(=O)O)n2C)cc1`, for which the Potency result in [1], in [2], in assay [7] and in [8] was “inactive” each time. Moreover, the activity, negative = inhibition in assay [9] (at 12.8 µM (top of the series), parasite line A) is -5.58%; in [9] (at 12.8 µM (top of the series), parasite line B), 10.6%.

With `CCCCCCCCCCCCCCCCCC(=O)O`, the Potency result in assay [1], in [2], in assay [7] and in assay [8] was “inactive” each time. For the same molecule, the molecule was called inactive in assay [10], in assay [12], in [13], in [14] and in [15]. Besides, in [11], the max response was 4.77%. In addition, the activity, negative = inhibition was -10.1% in assay [9] (setting [16]) and -2.97% in assay [9] (setting [17]).

Regarding `CCCCCCOc1ccccc1C(N)=O`, the Potency result in [1], in assay [2], in [7] and in assay [8] was “inactive” each time. Further, the activity, negative = inhibition is -23.7% in assay [9] (setting [16]) and 1.07% in assay [9] (setting [17]).

For the molecule `O=C(CCSCc1ccco1)NNC(=O)N1Cc2ccccc2Oc2ccc(Cl)cc21`, the Potency result in [1] and in [2] was “inactive” in each case.

In the case of `O=[N+]([O-])c1ccc2c(c1)S(=O)(=O)C=C2`, the Potency entry in [1] and in assay [2] was “inactive” each time.

On to `CCCOC(=O)c1ccc(O)cc1`, for which the Potency entry in assay [1], in [2] and in assay [7] was “inactive” throughout. For the same molecule, the activity, negative = inhibition in assay [9] (setting [16]) is 4.05%; in assay [9] (setting [17]), 3.75%.

Regarding `Nc1cc(-c2ccncc2)c[nH]c1=O`, the Potency entry in assay [1], in [2] and in [7] was “inactive” each time. The activity, negative = inhibition in assay [9] (setting [16]) was 17.9%; in [9] (setting [17]) it was 15.4%.

As to `Fc1ccc2[nH]c(CN3CCN(c4ccccn4)CC3)cc2c1`, the Potency result in assay [1], in assay [2], in assay [3] and in assay [5] was “inactive” throughout. Besides, the molecule was classed as inactive in assay [4] and in assay [6].

As to `O=C(O)CC1CC(c2ccccc2)=NO1` (stereo not drawn), the Potency entry in assay [1], in assay [2], in assay [3] and in assay [5] was “inactive” throughout. In addition, the outcome in assay [4] and in assay [6] was inactive.

As to `CC(=O)SCC(CC(=O)c1ccc(C)cc1)C(=O)O` (stereo not drawn), the Potency result in assay [1], in assay [2] and in assay [5] was “inactive” each time. The result in assay [4] and in assay [6] was inactive.

Consider `COc1cc(NC(C)CCCN)c2ncccc2c1` (stereo not drawn), for which the Potency entry in [2] was “inactive”.

As for `OCC1O[C@H]([S-])[C@H](O)[C@@H](O)[C@@H]1O.[Au+]` (stereo partly drawn), the Potency result in [2] is “inactive”.

Consider `O=C(OCc1ccccc1)c1ccccc1`, for which the Potency entry in assay [1], in assay [2], in assay [7] and in assay [8] was “inactive” in each case. Besides, the values for the activity, negative = inhibition in assay [9] (setting [16]) and in assay [9] (setting [17]) were -9.71% and -8.05%, respectively.
